Measured values from publication PMC5540273 (PLoS ONE, 2017).

What was measured:
Conditions in all cases: concentration: 1 μM, replicates: in singlicate; n = 1
[1] = system: T1, YANK3
T1 construct: gene STK32C

[2] = system: T2, YES
T2 construct: gene YES1

[3] = system: T3, YSK1
T3 construct: gene STK25

[4] = system: T4, YSK4
T4 construct: gene MAP3K19

[5] = system: ZAK
[6] = system: ZAP70
[7] = system: T5, p38-alpha
T5 construct: gene MAPK14

[8] = system: T6, p38-beta
T6 construct: gene MAPK11

[9] = system: p38-delta
[10] = system: T7, p38-gamma
T7 construct: gene MAPK12
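Note: KINOMEscan kinase panel screen.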

## CNc1ncnc2[nH]ncc12 [SKF-18355]
[1]
  %Inh: 0%
[2]
  %Inh: 0%
[3]
  %Inh: 0%
[4]
  %Inh: 46%
[5]
  %Inh: 0%
[6]
  %Inh: 24%
[7]
  %Inh: 6%
[8]
  %Inh: 8%
[9]
  %Inh: 0%
[10]
  %Inh: 0%

## O=c1cc(N2CCOCC2)nc2n(Cc3cccc(F)c3)ccn12 [GSK2297430]
[1]
  %Inh: 22%
[2]
  %Inh: 16%
[3]
  %Inh: 0%
[4]
  %Inh: 33%
[5]
  %Inh: 0%
[6]
  %Inh: 0%
[7]
  %Inh: 43%
[8]
  %Inh: 0%
[9]
  %Inh: 22%
[10]
  %Inh: 0%

## COc1cc2ncn(-c3cc(OCc4sccc4Cl)c(C(N)=O)s3)c2cc1OC [GSK448459]
[1]
  %Inh: 0%
[2]
  %Inh: 6%
[3]
  %Inh: 0%
[4]
  %Inh: 89%
[5]
  %Inh: 0%
[6]
  %Inh: 0%
[7]
  %Inh: 0%
[8]
  %Inh: 0%
[9]
  %Inh: 23%
[10]
  %Inh: 0%

## O=c1cc(N2CCOCC2)nc2n(Cc3cccc4ccccc34)ccn12 [GSK2333389]
[1]
  %Inh: 38%
[2]
  %Inh: 2%
[3]
  %Inh: 0%
[4]
  %Inh: 15%
[5]
  %Inh: 3%
[6]
  %Inh: 0%
[7]
  %Inh: 0%
[8]
  %Inh: 0%
[9]
  %Inh: 16%
[10]
  %Inh: 0%

## COc1ccc(COc2cc(-n3cnc4ccccc43)sc2C(N)=O)cc1 [GSK1024304]
[1]
  %Inh: 0%
[2]
  %Inh: 0%
[3]
  %Inh: 0%
[4]
  %Inh: 15%
[5]
  %Inh: 14%
[6]
  %Inh: 0%
[7]
  %Inh: 35%
[8]
  %Inh: 0%
[9]
  %Inh: 36%
[10]
  %Inh: 0%

## CCCCCc1nc2c(N)ncnc2n1CCCCC [SKF-97255]
[1]
  %Inh: 0%
[2]
  %Inh: 0%
[3]
  %Inh: 12%
[4]
  %Inh: 14%
[5]
  %Inh: 13%
[6]
  %Inh: 13%
[7]
  %Inh: 0%
[8]
  %Inh: 19%
[9]
  %Inh: 0%
[10]
  %Inh: 50%

## c1ccc(-c2cc(-c3c[nH]nc3-c3ccccn3)ccn2)cc1 [GW576604]
[1]
  %Inh: 0%
[2]
  %Inh: 0%
[3]
  %Inh: 0%
[4]
  %Inh: 13%
[5]
  %Inh: 16%
[6]
  %Inh: 0%
[7]
  %Inh: 47%
[8]
  %Inh: 0%
[9]
  %Inh: 40%
[10]
  %Inh: 0%

## CCc1nc(-c2cccc(C)c2)c(-c2ccnc(NCc3ccccc3)c2)s1
[1]
  %Inh: 19%
[2]
  %Inh: 0%
[3]
  %Inh: 6%
[4]
  %Inh: 0%
[5]
  %Inh: 11%
[6]
  %Inh: 0%
[7]
  %Inh: 99.8%
[8]
  %Inh: 69%
[9]
  %Inh: 0%
[10]
  %Inh: 0%

## CN1c2ccc(NCc3ccc(F)cc3)cc2-c2c(cnn2C)S1(=O)=O
[1]
  %Inh: 0%
[2]
  %Inh: 0%
[3]
  %Inh: 0%
[4]
  %Inh: 8%
[5]
  %Inh: 0%
[6]
  %Inh: 0%
[7]
  %Inh: 0%
[8]
  %Inh: 0%
[9]
  %Inh: 13%
[10]
  %Inh: 0%

## NS(=O)(=O)c1cccc(-c2ccc3ncc(N4CCOCC4)nc3c2)c1 [GSK1535721]
[1]
  %Inh: 1%
[2]
  %Inh: 7%
[3]
  %Inh: 15%
[4]
  %Inh: 89%
[5]
  %Inh: 3%
[6]
  %Inh: 0%
[7]
  %Inh: 9%
[8]
  %Inh: 0%
[9]
  %Inh: 21%
[10]
  %Inh: 0%

## Cl.Nc1ncnc2occ(-c3ccc(NC(=O)Nc4cc(C(F)(F)F)ccc4F)cc3)c12 [SB-707548]
[1]
  %Inh: 7%
[2]
  %Inh: 60%
[3]
  %Inh: 50%
[4]
  %Inh: 99.9%
[5]
  %Inh: 42%
[6]
  %Inh: 19%
[7]
  %Inh: 86%
[8]
  %Inh: 63%
[9]
  %Inh: 93.4%
[10]
  %Inh: 96.8%

## COc1ccc(Nc2nccc(N3CCC(NC(=O)Nc4cc(C)ccc4C)C3)n2)cc1 (stereo not drawn) [GSK1379741]
[1]
  %Inh: 8%
[2]
  %Inh: 13%
[3]
  %Inh: 0%
[4]
  %Inh: 19%
[5]
  %Inh: 5%
[6]
  %Inh: 0%
[7]
  %Inh: 0%
[8]
  %Inh: 0%
[9]
  %Inh: 47%
[10]
  %Inh: 0%

## O=C(Nc1n[nH]c2cc(-c3cccc(F)c3)ccc12)C1CC1 [SB-735464]
[1]
  %Inh: 0%
[2]
  %Inh: 1%
[3]
  %Inh: 0%
[4]
  %Inh: 82%
[5]
  %Inh: 8%
[6]
  %Inh: 0%
[7]
  %Inh: 1%
[8]
  %Inh: 7%
[9]
  %Inh: 0%
[10]
  %Inh: 15%

## CSc1ccc(-c2cc3ncnc(SCC(=O)O)c3s2)cc1
[1]
  %Inh: 0%
[2]
  %Inh: 0%
[3]
  %Inh: 0%
[4]
  %Inh: 7%
[5]
  %Inh: 0%
[6]
  %Inh: 0%
[7]
  %Inh: 0%
[8]
  %Inh: 0%
[9]
  %Inh: 34%
[10]
  %Inh: 5%

## O=C(Nc1cccc(-c2nn3ncccc3c2-c2ccnc(Nc3cccc(C(F)(F)F)c3)n2)c1)c1c(F)cccc1F [GSK299495]
[1]
  %Inh: 10%
[2]
  %Inh: 98.7%
[3]
  %Inh: 0%
[4]
  %Inh: 33%
[5]
  %Inh: 87%
[6]
  %Inh: 51%
[7]
  %Inh: 43%
[8]
  %Inh: 24%
[9]
  %Inh: 53%
[10]
  %Inh: 13%

## CCn1cnc2c(N)ncnc21 [GW345098]
[1]
  %Inh: 0%
[2]
  %Inh: 21%
[3]
  %Inh: 0%
[4]
  %Inh: 5%
[5]
  %Inh: 12%
[6]
  %Inh: 3%
[7]
  %Inh: 5%
[8]
  %Inh: 4%
[9]
  %Inh: 0%
[10]
  %Inh: 49%

## O=C(NCCNc1ccnc(Nc2ccc(F)cc2)n1)c1cc2ccccc2s1 [GSK1379874]
[1]
  %Inh: 8%
[2]
  %Inh: 3%
[3]
  %Inh: 0%
[4]
  %Inh: 35%
[5]
  %Inh: 100%
[6]
  %Inh: 6%
[7]
  %Inh: 20%
[8]
  %Inh: 0%
[9]
  %Inh: 40%
[10]
  %Inh: 0%

## Cc1cn2c(=O)cc(N3CCOCC3)nc2n1Cc1cccc(Cl)c1Cl [GSK2334006]
[1]
  %Inh: 34%
[2]
  %Inh: 21%
[3]
  %Inh: 0%
[4]
  %Inh: 75%
[5]
  %Inh: 6%
[6]
  %Inh: 6%
[7]
  %Inh: 46%
[8]
  %Inh: 16%
[9]
  %Inh: 22%
[10]
  %Inh: 0%

## NS(=O)(=O)c1cccc(-c2ccc3nccc(-c4cccc(S(N)(=O)=O)c4)c3c2)c1 [GW867253]
[1]
  %Inh: 0%
[2]
  %Inh: 0%
[3]
  %Inh: 0%
[4]
  %Inh: 26%
[5]
  %Inh: 2%
[6]
  %Inh: 12%
[7]
  %Inh: 1%
[8]
  %Inh: 3%
[9]
  %Inh: 0%
[10]
  %Inh: 0%

## Cc1c(Cn2c(C)nn3c(=O)cc(N4CCOC(C)C4)nc23)cccc1C(F)(F)F (stereo not drawn) [GSK2344444]
[1]
  %Inh: 13%
[2]
  %Inh: 3%
[3]
  %Inh: 0%
[4]
  %Inh: 9%
[5]
  %Inh: 0%
[6]
  %Inh: 0%
[7]
  %Inh: 0%
[8]
  %Inh: 0%
[9]
  %Inh: 17%
[10]
  %Inh: 0%

## O=C(NOCC1CC1)c1ccc(F)c(F)c1Nc1ccc(I)cc1Cl
[1]
  %Inh: 0%
[2]
  %Inh: 0%
[3]
  %Inh: 0%
[4]
  %Inh: 0%
[5]
  %Inh: 0%
[6]
  %Inh: 0%
[7]
  %Inh: 0%
[8]
  %Inh: 19%
[9]
  %Inh: 0%
[10]
  %Inh: 0%
